Compounds without any hit were thinned out: in the full panel of roughly 83,000, 20% have a hit.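 Compound tested at a single concentration for 48 hours in 96-well plates; a percent growth value below 10 was scored as active.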 Active and inactive are the calls of the source.

The test relates to HCC-2998 colon. Briefly: NCI-60 one-dose screen, 48 h (100 = growth as untreated, 0 = no growth, -100 = all killed). As to conditions: 10 µM unless noted. The procedure:
Growth inhibition of the HCC-2998 human tumor cell line is measured as a screen for anti-cancer activity. Cells are grown in 96 well plates and exposed to the test compound for 48 hours. Compounds are tested at a single concentration, which is 10^-5 M for most compounds. The reported endpoint is percent growth (GI% or GIPRCNT), where numbers from 0 - 100% represent growth inhibition, and numbers from -100% - 0 represent cell death. For example, a value of 40 represents 60% growth inhibition. A value of 0 means no net growth occurred over the course of the experiment. A value of -40 indicates 40% of cells at the beginning of the experiment died by the end of the experiment. A value of -100 means all cells are dead at the end of the experiment.
NCI-60 Human Tumor Cell Lines Screen was performed using the standard one-dose NCI protocol, which is described in more detail at https://dtp.cancer.gov/discovery_development/nci-60/default.htm.
Compounds with GIPRCNT values below 10 were considered active. Activity score was based on GIPRCNT using the following formula: […]
Score is 0 for GIPRCNT values of 100 or above, 50 for GIPRCNT values of 0, and 100 for GIPRCNT values of -100.
As for `CC(C)Sc1nc(NN)c(C#N)c(-c2ccccc2)n1`, the growth was 100% (inactive).

As to `COc1ccc(-c2nc(N/N=C/c3ccco3)nc(N3CCOCC3)c2C#N)cc1`, the growth is 92.2% (inactive).

For `CN1C(=O)N(C)[C@H]2NC(NN)=N[C@H]21`, the growth is 102% (inactive).

In the case of `Cc1ccc2[nH]c(=S)n(-c3ccc(S(=O)(=O)Nc4ccc(Cl)nn4)cc3)c(=O)c2c1`, the growth was 104% (inactive).

For the molecule `COc1cc2nc(Cc3ccc(C)cc3)[nH]c(=O)c2cc1OC`, the growth was 106% (inactive).

Consider `O=C(Nc1ccc2ncnc(Nc3ccc(Oc4cccc(F)c4)c(Cl)c3)c2c1)c1ccc(CN2CCOCC2)cc1`, for which the growth is 69% (inactive).

For `COc1cc2nc(-c3ccc(C(F)(F)F)cc3)cc(OCCN3CCC(O)CC3)c2cc1OC`, the growth was 77.9% (inactive).

As to `CN1CCN(c2ccc(NC3=C(Cl)C(=O)c4ncccc4C3=O)cc2C#N)CC1`, the growth is 96.7% (inactive).

In the case of `CC[C@H](C)[C@@H]1NC(=O)[C@H](Cc2ccc(O)cc2)N(C)C(=O)[C@H](Cc2ccccc2)NC(=O)CN(C)C(=O)[C@@H]2CCCN2C(=O)[C@@H](Cc2ccccc2)N(C)C(=O)[C@H](CC(C)C)NC1=O`, the growth was -23.9% (active).

As to `COc1ccc(NC(=O)c2sc3nc(C)c(C(=O)c4ccc(OC)cc4)cc3c2N)cc1`, the growth was 89.4% (inactive).

Regarding `COc1ccc(Cc2nc3cc(OC)c(OC)cc3c(=O)[nH]2)cc1`, the growth is 53.7% (inactive).

For `Cc1[nH]n(-c2cccc(Cl)c2)c(=O)c1/C=C1\C=Nc2ccc(Br)cc21`, the growth is 63.5% (inactive).

For the molecule `Clc1cc(Cl)cc(N2N=C(c3cccc(Nc4ccncc4)c3)CC2c2ccc(Br)cc2)c1` (stereo not given), the growth was -39.9% (active).

`COc1ccc(C(=O)c2cc3c(N)c(C(=O)Nc4ccc(Br)cc4)sc3nc2C)cc1`: the growth is 94.7% (inactive).

Regarding `O=C1CCC(NC(=S)Nc2ccccc2)N1` (stereo not given), the growth is 98.7% (inactive).

As to `N#Cc1c(Nc2ccccc2)nn2cc(-c3nc4ccccc4s3)c(N)nc12`, the growth is 88% (inactive).

With `COc1cccc(CNCCN2C(=O)c3ccc4c5c(ccc(c35)C2=O)C(=O)N(CCNCc2cccc(OC)c2)C4=O)c1`, the growth was 97.8% (inactive).

As to `CCC1(CC)NC(=O)c2c(c3ccc(Cl)c(Cl)c3n2C)C1C#N` (stereo not given), the growth is 97.5% (inactive).

For `O=[N+]([O-])c1cccc(-c2nc(-c3ccc(Cl)cc3Cl)cn2-c2ccccc2)c1`, the growth was -1.15% (active).

As to `Cc1ccccc1C(c1ccccc1)c1ccccc1C`, the growth was 101% (inactive).

With `COc1cc(C2CC(c3cccc(Nc4ccncc4)c3)=NN2C(C)=O)cc(OC)c1OC` (stereo not given), the growth was 95.1% (inactive).

As to `O=S(=O)(c1cccc(NC2=Nc3cccc4cccc2c34)c1)N1CCCC1`, the growth was 79.5% (inactive).

With `O=C(N/N=C/c1ccc(O)c(O)c1)c1sc2ccccc2c1Cl`, the growth is 96.5% (inactive).

In the case of `Cc1ccc(-c2csc(/N=C3\C(=O)Nc4ccccc43)n2)cc1`, the growth is 6.25% (active).

Turning to `CC(C)NC(=O)N1C(=O)CCC1NNC(=O)c1ccc([N+](=O)[O-])cc1` (stereo not given), the growth was 98.6% (inactive).

Turning to `COC(=O)Nc1ccc(NC(=O)OC)cc1`, the growth was 106% (inactive).

Consider `CCCOc1nc(SCCC)nc2c1cnn2-c1ccccc1`, for which the growth was 99.6% (inactive).

On to `Nc1ccccc1NC(=O)c1ccc(CN2CCC/C(=C\c3cccc(Cl)c3)C2=O)cc1`, for which the growth is 12.4% (inactive).

Regarding `Cc1ccccc1-c1cc(Cc2ccc(F)cc2)c(=O)[nH]n1`, the growth is 119% (inactive).

Take `C=C1C(=O)O[C@H]2[C@H]1CC/C(COC(=O)CCCCCC(=O)OC/C1=C/CC[C@@]3(C)O[C@H]3[C@H]3OC(=O)C(=C)[C@@H]3CC1)=C\CC[C@@]1(C)O[C@@H]21`: the growth was 84.5% (inactive).

For `COC(=O)N[C@H]1CCc2cc(OC)c(OC)c(OC)c2-c2ccc(SC)c(=O)cc21`, the growth is 6.51% (active).

With `C#CCn1cc(C=C2C(=O)NC(=S)NC2=O)c2cc(Cl)ccc21`, the growth was -4.98% (active).

Turning to `CC(Oc1ccc(C(=O)NS(=O)(=O)C(C)(C)C)cc1C(F)(F)F)c1ccc(Oc2ccccc2)cn1` (stereo not given), the growth was 86.9% (inactive).

`Cc1ccc2nc3c(cc2c1)CSc1nnc(-c2ccc[nH]c2=S)n1N3`: the growth is 107% (inactive).

Regarding `CCSc1ccc2c(c1)N(CCCN1CCN(C)CC1)c1ccccc1S2`, the growth was 13.4% (inactive).

Consider `COc1cc(NCC(C)(O)CN(CC(C)C)CC(C)C)c2nc(C)ccc2c1` (stereo not given), for which the growth was 75.5% (inactive).

Turning to `O=C(N/N=C/c1cccnc1)c1ccccc1Nc1cccc(C(F)(F)F)c1`, the growth was 101% (inactive).

With `Cn1ncc2c(Nc3ccccc3Cl)nc(Cl)nc21`, the growth was 109% (inactive).

For `CCCc1cc2c(cc1Br)OCO2`, the growth was 103% (inactive).

On to `COc1ccc(CC(C)=C(c2ccc(OCCN(C)C)cc2)c2ccc(OCCN(C)C)cc2)cc1`, for which the growth is 89% (inactive).

The values above are taken from PubChem BioAssay (NCI).
